# Assay results: ChEMBL document CHEMBL4513146, “CO-ADD screening of Karazin Kharkiv National University (Ukraine) compounds”
# Entries with a potency or affinity are not part of this list.
# How the values were obtained:
# Klebsiella pneumoniae = conditions: Concentration 32 ug.mL-1;; ASSAY_TEST Inhibition of Bacterial Growth; detection method Absorption (OD600); MEDIA CAMHB; plate type 384well; NBS; CORNING #3640; time 18 hr
# Candida albicans = conditions: Concentration 32 ug.mL-1; ASSAY_TEST Inhibition of Fungal Growth; detection method Absorption (OD530)
# Cryptococcus neoformans = conditions: Concentration 32 ug.mL-1; ASSAY_TEST Inhibition of Fungal Growth; detection method Resazurin; Absorption (OD600-OD570); plate type 384well; NBS; CORNING #3640
Compound,Inhibition (Klebsiella pneumoniae),Inhibition (Candida albicans),Inhibition (Cryptococcus neoformans)
COc1ccc(-c2cc3c4nnc(CCC(=O)NCc5ccc(OC)c(OC)c5)n4ccn3n2)cc1,12.53%,2.24%,-11.61%
O=C(CSc1nnc2c(=O)n(-c3cccc(F)c3)ccn12)c1ccc(F)cc1,9.88%,4%,-7.94%
COc1ccc(Cl)cc1NC(=O)CSc1nc2ccccc2n2cnnc12,13.26%,6.06%,-17.53%
COc1ccc(NC(=O)Cn2nc3c(Oc4ccc(C)cc4)nccn3c2=O)cc1Cl,0.22%,18.79%,-4.53%
COc1cccc(CN(c2cccc(C)c2)S(=O)(=O)c2ccc3nnc(C)n3c2)c1,4.27%,0.75%,-14.81%
COc1ccc(N(Cc2cccc(OC)c2)S(=O)(=O)c2ccc3nnc(C)n3c2)cc1,9.44%,0.91%,-1.64%
O=C(Cn1nc2c(N3CCOCC3)nccn2c1=O)NCc1ccccc1Cl,10.56%,3.88%,-5.18%
CC(C)CCNC(=O)CSc1nnc2c3cc(-c4ccccc4)nn3ccn12,15.29%,4.42%,-17.81%
Cc1cccc(C)c1NC(=O)CSc1nnc2c3cc(-c4ccccc4)nn3ccn12,-14.45%,-0.49%,-6.46%
Cc1ccc(NC(=O)CSc2nc3ccccc3n3c(C(C)C)nnc23)cc1Cl,1.48%,-0.39%,-22.27%
CCCc1nnc2c(=O)n(CC(=O)Nc3cccc(C#N)c3)c3ccccc3n12,0.67%,-0.31%,-17.76%
